# Laboratory results from PubChem BioAssay (Tox21).
# Inconclusive results are not listed. Values without a mark were called inactive. The source made the active and inactive calls. Calls follow the shape of the dose curve; as a rule, active = well fitted inhibition curve with a large enough effect in the signal ratio in the repeat runs, with a control signal flat; inconclusive = weak or mixed curves, or effect the other way; inactive = flat fitted curve, though single readings scatter; the % refers to the signal ratio.
# Target: D(2) dopamine receptor (Homo sapiens) (UniProt P14416)
# Assay: Dopamine D2 receptor (DRD2) small molecule antagonists, cell-based qHTS assay (AID 1963595)
# Settings: HEK293-DRD2 cAMP HTRF antagonist mode; series mostly up to 92.4 µM; activity change, negative = inhibition: at the top concentration
# Description: National Center for Advancing Translational Sciences [NCATS]
# Division of Preclinical Innovation [DPI]
# U.S. Environmental Protection Agency [EPA]
# National Institutes of Environmental Health Sciences [NIEHS]
# National Toxicology Program [NTP]
# U.S. Food and Drug Administration [FDA]
# DRD2 is the D2 subtype of the dopamine receptor, which is coupled to Gi subtype of G protein-coupled receptor. This G protein-coupled receptor inhibits adenylyl cyclase activity. The DRD2-HEK293 cell line stably expressing D2 dopamine receptor can be used for screening agonists and antagonists of interactions between D2 and its ligands. The Hek293-DRD2 cAMP assay is based on HTRF technology. It measures changes of cAMP accumulation in response to Gi coupled GPCR activation or inhibition.
# Tox21 Assay Protocol Summary:
# DRD2-Hek293 cells were dispensed at 600 cells/3uL/well in 1536-well white plates using a Multidrop Dispenser. After the assay plates were incubated at a 37 C/5% CO2 incubator for 24 h, 1 uL of Ro20-1724 at final concentration of 0.1 mM was transferred to the assay plate by a Flying Reagent Dispenser. Following Ro20-1724 addition, 23 nL of compound dissolved in DMSO, positive controls or DMSO only was added to the assay plates via Wako pintool station. The assay plates were incubated at room temperature for 10 min. Next, 1 uL of mixture of NKH477 (final concentration at 200 nM) and quinpirole (final concentration at 12 nM) was added into the plates. After the assay plates were incubated at room temperature for an additional 30 min, 2.5 ul/well of cAMP-d2 and 2.5 ul/well of anti-cAMP-cryptate were added respectively into the assay plates using a Flying Reagent Dispenser. The plates were incubated at room temperature for 1 h. The fluorescence intensity in the plates was measured at 340 nm excitation and 665 & 620 nm emission by an Envision plate reader.
# % is scaled to controls: 0 for no effect and ±100 for the full control effect; potency is read from the fitted curve at half-maximal effect.
# Chain of D(2) dopamine receptor (Homo sapiens) (P14416 whole entry, looked up): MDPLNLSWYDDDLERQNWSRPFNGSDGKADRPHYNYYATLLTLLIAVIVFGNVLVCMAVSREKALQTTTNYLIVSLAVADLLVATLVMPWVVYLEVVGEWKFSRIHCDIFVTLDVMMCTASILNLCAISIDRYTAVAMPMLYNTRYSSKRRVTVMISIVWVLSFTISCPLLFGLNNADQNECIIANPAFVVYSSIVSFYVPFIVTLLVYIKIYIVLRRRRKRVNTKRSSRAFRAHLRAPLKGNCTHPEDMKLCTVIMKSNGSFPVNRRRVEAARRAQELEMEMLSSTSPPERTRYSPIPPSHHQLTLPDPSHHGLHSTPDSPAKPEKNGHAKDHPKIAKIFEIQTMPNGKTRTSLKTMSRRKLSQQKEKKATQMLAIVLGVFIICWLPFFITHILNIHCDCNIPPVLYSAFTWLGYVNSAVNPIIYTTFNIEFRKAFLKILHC
Structure (SMILES),"activity change, negative = inhibition",Potency
Brc1cc(-c2ccc(Br)c(Br)c2Br)cc(Br)c1Br,0.491% [at 42.5 µM],
CN(Cc1ccc(C(C)(C)C)cc1)Cc1cccc2ccccc12,-16.4% [at 42.5 µM],
CCCC(C)C(=O)O (stereo not given),0.541%,
COc1cc(Cl)ccc1Oc1ccc(Cl)cc1Cl,-0.932%,
O=C1Cc2ccccc2N1c1c(Cl)cccc1Cl,9.83%,
NCCCOCCOCCOCCCN,-13.3%,
CC(CC=O)CCCC(C)(C)O (stereo not given),-1.28%,
Nc1c(I)cc(I)c(C(=O)N(CCC(=O)O)c2ccccc2)c1I,2.78% [at 42.5 µM],
CC(C)(COC(=O)c1ccccc1)COC(=O)c1ccccc1,2.82%,
COC(C)(C)OC,-5.07%,
CC1=NN(c2cc(Cl)c(S(=O)(=O)O)cc2Cl)C(=O)C1N=Nc1ccc(S(=O)(=O)O)cc1 (stereo not given),-17.3%,
Cc1ccc(O)c(N)c1,13%,
C(=C(c1ccccc1)c1ccccc1)c1ccccc1,-24.4%,
C#CC(O)C(CC)CCCC (stereo not given),-21.4%,
COc1ccccc1OCC1CNC(=O)O1 (stereo not given),-5.25% [at 42.5 µM],
[O-][n+]1ccccc1SSc1cccc[n+]1[O-],-21.1% [at 18.9 µM],
CC(CC(=O)Cl)CC(C)(C)C (stereo not given),-0.194%,
CN1CCC(=C2c3ccccc3CCc3cccnc32)CC1,,29.8 µM (active)
CCCCCCCC/C=C/CCCCCCCC1=NCCN1CCO,4.8%,
CC(=O)Oc1ccc([N+](=O)[O-])cc1CCl,8.32%,

Structure (SMILES),"activity change, negative = inhibition",Potency
CCC(Cl)CC(Cl)C(Cl)C(Cl)C(Cl)C(C)Cl (stereo not given),-0.674% [at 18.9 µM],
NS(=O)(=O)c1cc2c(cc1Cl)NC(CSCc1ccccc1)=NS2(=O)=O,6.58% [at 42.5 µM],
Cc1ccccc1N=Nc1ccc(N=Nc2c(O)ccc3ccccc23)c(C)c1,5.24% [at 42.5 µM],
Clc1cccc(Cl)n1,3.76%,
OCCN1CCN(CCO)CC1,1.58%,
CC[N+](CC)(CC(=O)Nc1c(C)cccc1C)Cc1ccccc1 (tested in a mixture with another compound),-0.276% [at 42.5 µM],
CCCCOCCOCCOCc1cc2c(cc1CCC)OCO2,6.7% [at 42.5 µM],
CCN(CC)CCNc1ccc(CO)c2sc3ccccc3c(=O)c12,-2.89% [at 42.5 µM],
CCCCCCCCCCC[C@@H](C[C@@H]1OC(=O)[C@H]1CCCCCC)OC(=O)[C@H](CC(C)C)NC=O,-1.46% [at 42.5 µM],
C=O,14.7%,
CCC/C=C(\C=O)CC,-1.35%,
N#Cc1nc(Cl)c(Cl)c(Cl)c1Cl,4.16%,
C=C[Si](OC(C)=O)(OC(C)=O)OC(C)=O,2.2%,
COc1ccc(COC=O)cc1,-1.52%,
CCOC(=O)CC(O)(CC(=O)OCC)C(=O)OCC,20%,
Nc1nc(N)c2nc(CNc3ccc(C(=O)N[C@@H](CCC(=O)O)C(=O)O)cc3)cnc2n1,-1.16%,
Cc1ccc(C(C)(C)C)c(O)c1,,inactive
C=CCOc1ccccc1OCC(O)CNC(C)C (stereo not given),4.38% [at 42.5 µM],
CC(C)C(O)(c1ccc(OC(F)(F)F)cc1)c1cncnc1 (stereo not given),12.5%,
Cc1ccc2c(c1)CCCN2,12.6%,
